Data: PubChem BioAssay AID2447 (National Center for Advancing Translational Sciences (NCATS), 2010)
Some of the results follow. Records with an inconclusive call do not appear. The source made the active and inactive calls. The call rests on the fitted dose curve.

Assay: Cell Viability Secondary Assay for Inhibitors of the Interaction of Thyroid Hormone Receptor and Steroid Receptor Coregulator 2
Settings: HepG2 viability, ATP luminescence (CellTiter-Glo), 72 h
Source text: NIH Molecular Libraries Probe Production Network [MLPCN] NIH Chemical Genomics Center [NCGC] MLPCN Grant: DK058080 Assay Provider: R. Kip Guy, St. Jude Children's Research Hospital NCGC Assay Overview: Thyroid receptor (TR) regulates many homeostatic processes including basal metabolism, cardiovascular function, body weight, and lipid trafficking. TR modulators are potential therapeutics for obesity and hyperlipidemias but current thyroid analogs have undesirable side effects, particularly cardiac stimulation. This secondary assay characterized compounds identified in the qHTS for Inhibitors of the Interaction of Thyroid Hormone Receptor and Steroid Receptor Coregulator 2 (PubChem AID 1485). The effect of compounds on the viability of HepG2 cells was assessed by measuring ATP levels.
NCGC Assay Protocol Summary: HepG2 cells were grown to 80% confluence, collected, and cells were dispensed at 500 cells/25 ul/well into 384 well plates (Costar 3712). Following transfer of 100 nL compound (ranging from 2.5 nM to 50 uM), cells were incubated for 72 hours at 37 C and 5% CO2. Following this incubation, plates were equilibrated at ambient temperature for 30 min, 25 ul of CellTiter-Glo (Promega) was added and luminescence was detected by an EnVision (PerkinElmer) reader.

| Compound | Potency | outcome |
| --- | --- | --- |
| CS(=O)(=O)c1ccc(C(=O)OCC(=O)N2CCNc3ccccc32)cc1[N+](=O)[O-] | 18 µM (active) |  |
| CS(=O)(=O)c1ccc(C(=O)OCC(=O)N2CCC(c3ccccc3)CC2)cc1[N+](=O)[O-] | 8.9 µM (active) |  |
| O=C(COC(=O)c1cccc([N+](=O)[O-])c1)NC1C2CC3CC(C2)CC1C3 (stereo not drawn) |  | inactive |
